# The entries come from a sample that favours the strongest signals as a whole.
# How the values were obtained:
# Experiment in all cases: glycan array binding signal (z-score within array); higher = stronger binding
# Settings in all cases: glycan notation: IUPAC condensed, linker removed
# [1] = target: Fuc(a1-2)Gal(b1-3)GlcNAc(b1-2)Man(a1-3)[Fuc(a1-2)Gal(b1-3)GlcNAc(b1-2)Man(a1-6)]Man(b1-4)GlcNAc(b1-4)GlcNAc
# Summary of the method: (§1)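 From the Consortium for Functional Glycomics database, 3228 arrays were curated, keeping only those whose protein sequence was available. Binding is given as a within-array Z-score averaged across arrays sharing a protein sequence and across linkers. Negative Z-scores can be read as non-binding.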
# Fuc(a1-2)Gal(b1-4)Glc6S = target: Fuc(a1-2)Gal(b1-4)Glc6S
# Summary of the method: as §1
# Fuc(a1-2)Gal(b1-4)GlcNAc = target: Fuc(a1-2)Gal(b1-4)GlcNAc
# Summary of the method: as §1
# [2] = target: Fuc(a1-2)Gal(b1-4)GlcNAc6S
# Summary of the method: as §1
# [3] = target: Fuc(a1-2)Gal(b1-4)[Fuc(a1-3)]GlcNAc
# Summary of the method: as §1
# [4] = target: Fuc(a1-2)Gal(b1-4)[Fuc(a1-3)]GlcNAc(b1-3)Gal(b1-4)[Fuc(a1-3)]GlcNAc
# Summary of the method: as §1
# [5] = target: Fuc(a1-2)Gal(b1-4)[Fuc(a1-3)]GlcNAc(b1-3)Gal(b1-4)[Fuc(a1-3)]GlcNAc(b1-3)Gal(b1-4)[Fuc(a1-3)]GlcNAc
# Summary of the method: as §1
# Fuc(a1-2)Gal6S(b1-4)Glc = target: Fuc(a1-2)Gal6S(b1-4)Glc
# Summary of the method: as §1
# [6] = target: Fuc(a1-2)[Gal(a1-3)]Gal(b1-4)Glc
# Summary of the method: as §1
# [7] = target: Fuc(a1-2)[GalNAc(a1-3)]Gal
# Summary of the method: as §1
# [8] = target: Fuc(a1-2)[GalNAc(a1-3)]Gal(b1-3)GlcNAc(b1-2)Man(a1-3)[Fuc(a1-2)[GalNAc(a1-3)]Gal(b1-3)GlcNAc(b1-2)Man(a1-6)]Man(b1-4)GlcNAc(b1-4)GlcNAc
# Summary of the method: as §1
# Fuc(a1-3)GlcNAc = target: Fuc(a1-3)GlcNAc
# Summary of the method: as §1
# [9] = target: Fuc(a1-3)[Gal3S(b1-4)]GlcNAc
# Summary of the method: as §1
# Fuc(a1-4)GlcNAc = target: Fuc(a1-4)GlcNAc
# Summary of the method: as §1
# Gal(a1-3)Gal(b1-3)GlcNAc = target: Gal(a1-3)Gal(b1-3)GlcNAc
# Summary of the method: as §1
# [10] = target: Gal(a1-3)Gal(b1-4)[Fuc(a1-3)]GlcNAc(b1-2)Man(a1-3)[Gal(a1-3)Gal(b1-4)[Fuc(a1-3)]GlcNAc(b1-2)Man(a1-6)]Man(b1-4)GlcNAc(b1-4)GlcNAc
# Summary of the method: as §1
# [11] = target: Gal(a1-3)[Gal(a1-4)]Gal(b1-4)GlcNAc
# Summary of the method: as §1
# Gal(a1-4)GlcNAc = target: Gal(a1-4)GlcNAc
# Summary of the method: as §1
# Gal(b1-3)GalNAc = target: Gal(b1-3)GalNAc
# Summary of the method: as §1
# Gal(b1-4)Glc = target: Gal(b1-4)Glc
# Summary of the method: as §1
# [12] = target: Gal(b1-4)GlcNAc(b1-2)[Gal(b1-4)GlcNAc(b1-6)]Man(a1-6)[Gal(b1-4)GlcNAc(b1-2)Man(a1-3)]Man(b1-4)GlcNAc(b1-4)GlcNAc
# Summary of the method: as §1
# [13] = target: Gal(b1-4)GlcNAc(b1-3)Gal(b1-4)Glc
# Summary of the method: as §1
# [14] = target: Gal(b1-4)GlcNAc(b1-3)GalNAc
# Summary of the method: as §1
# [15] = target: Gal(b1-4)GlcNAc(b1-3)[Gal(b1-4)GlcNAc(b1-6)]GalNAc
# Summary of the method: as §1
# Gal3S(b1-3)GalNAc = target: Gal3S(b1-3)GalNAc
# Summary of the method: as §1
# [16] = target: Gal3S(b1-4)[Fuc(a1-3)]Glc
# Summary of the method: as §1
# Gal3S6S(b1-4)GlcNAc6S = target: Gal3S6S(b1-4)GlcNAc6S
# Summary of the method: as §1
# Gal6S(b1-3)GlcNAc6S = target: Gal6S(b1-3)GlcNAc6S
# Summary of the method: as §1
# GalNAc(a1-3)Gal = target: GalNAc(a1-3)Gal
# Summary of the method: as §1
# [17] = target: GalNAc(a1-3)GalNAc(a1-3)Gal(a1-4)Gal(b1-4)GlcNAc
# Summary of the method: as §1
binder,measurement,setting,value
"AFL (Aspergillus fumigatus), Q4WW81 (protein) STPGAQQVLFRTGIAAVNLTNHLRVYFQDVYGSIRESLYEGSWANGTEKNVIGNAKLGSPVAATSKELKHIRVYTLTEGNTLQEFAYDSGTGWYNGGLGGAKFQVAPYSRIAAVFLAGTDALQLRIYAQKPDNTIQEYMWNGDGWKEGTNLGGALPGTGIGATSFRYTDYNGPSIRIWFQTDDLKLVQRAYDPHKGWYPDLVTIFDRAPPRTAIAATSFGAGNSSIYMRIYFVNSDNTIWQVCWDHGKGYHDKGTITPVIQGSEVAIISWGSFANNGPDLRLYFQNGTYISAVSEWVWNRAHGSQLGRSALPPA",glycan array binding signal (z-score),[1],-0.22
same,glycan array binding signal (z-score),Fuc(a1-2)Gal(b1-4)Glc6S,3.64
same,glycan array binding signal (z-score),Fuc(a1-2)Gal(b1-4)GlcNAc,2.94
same,glycan array binding signal (z-score),[2],3.17
same,glycan array binding signal (z-score),[3],4.58
same,glycan array binding signal (z-score),[4],3.88
same,glycan array binding signal (z-score),[5],4.31
same,glycan array binding signal (z-score),Fuc(a1-2)Gal6S(b1-4)Glc,3.41
same,glycan array binding signal (z-score),[6],-0.359
same,glycan array binding signal (z-score),[7],1.73
same,glycan array binding signal (z-score),[8],-0.374
same,glycan array binding signal (z-score),Fuc(a1-3)GlcNAc,3.8
same,glycan array binding signal (z-score),[9],0.994
same,glycan array binding signal (z-score),Fuc(a1-4)GlcNAc,3.56
same,glycan array binding signal (z-score),Gal(a1-3)Gal(b1-3)GlcNAc,-0.384
same,glycan array binding signal (z-score),[10],-0.087
same,glycan array binding signal (z-score),[11],-0.382
same,glycan array binding signal (z-score),Gal(a1-4)GlcNAc,-0.385
same,glycan array binding signal (z-score),Gal(b1-3)GalNAc,-0.383
same,glycan array binding signal (z-score),Gal(b1-4)Glc,-0.383
same,glycan array binding signal (z-score),[12],-0.356
same,glycan array binding signal (z-score),[13],-0.386
same,glycan array binding signal (z-score),[14],-0.386
same,glycan array binding signal (z-score),[15],-0.382
same,glycan array binding signal (z-score),Gal3S(b1-3)GalNAc,-0.387
same,glycan array binding signal (z-score),[16],0.328
same,glycan array binding signal (z-score),Gal3S6S(b1-4)GlcNAc6S,-0.381
same,glycan array binding signal (z-score),Gal6S(b1-3)GlcNAc6S,-0.385
same,glycan array binding signal (z-score),GalNAc(a1-3)Gal,-0.386
same,glycan array binding signal (z-score),[17],-0.4

# Source: the supplement of paper PMC8728848
